Assay results from PubChem BioAssay.
Active and inactive are the calls of the source.

What was measured:
[1] = system: Human papillomavirus type 1a protein E7 (residues 44-93); test: HPV1a E7 fragment binders on microarrays, primary screen, biochemical, small-molecule microarray, residues 44-93, 635 nm fluorescence (AID 1108); settings: small-molecule microarray binding, fluorescence 635 nm; higher = more signal;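 note: E7 fragment applied at 1 µg/mL in TBST for 1 h at 4 C; score combines spot fluorescence with its signal to noise ratio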
[2] = modulators of HCV replicon luciferase signal, primary screen, HCV replication inhibitor project, Huh7 cells, luciferase reporter (AID 1109); settings: 48 h, higher = more signal;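 note: huh7 hepatoma cells harbouring a luciferase neomycin HCV replicon reporter; luciferase luminescence as measure of HCV replicon replication; test concentration not given here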
[3] = target: Left-right determination factor 2 (Homo sapiens) (UniProt O00292); test: LEFTY2 binders on small-molecule microarrays, primary screen, biochemical, small-molecule microarray, 635 nm fluorescence scan (AID 1110); settings: LEFTY2 binding, higher = more signal
[4] = target: Calmodulin-1 (Homo sapiens) (UniProt P0DP23); test: CALM1 binders on microarrays, EGTA buffer, profiling panel, biochemical, small-molecule microarray, Cy5-labelled CALM1 (AID 1111); settings: Cy5-CALM1 binding fluorescence, higher = more signal;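 note: labelled calmodulin applied in Tris saline Tween buffer holding calcium plus EGTA and DTT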
[5] = target: Calmodulin-1 (Homo sapiens) (UniProt P0DP23); test: calcium-bound CALM1 binders on microarrays, profiling panel, artefact control for SMM control-protein annotation, biochemical, small-molecule microarray, Cy5-labelled CALM1, plus calcium (AID 1112); settings: Cy5-CALM1 binding fluorescence, higher = more signal;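 note: score merges spot fluorescence with signal to noise from triplicate slides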
[6] = small-molecule microarray binders of probe aWnt5a, primary screen, biochemical, biotinylated probe, 635/667 nm fluorescence (AID 1113); settings: higher = more signal;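 note: score merges 667 nm fluorescence intensity with signal-to-noise per printed feature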
[7] = small-molecule microarray binders of probe aShh, primary screen, biochemical, biotinylated probe, 635/667 nm fluorescence (AID 1114); settings: higher = more signal;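 note: probe is biotin-labelled aShh protein from a stem cell growth factor screen; measures binding of labelled protein to compounds printed on the slide; score merges feature fluorescence at 667 nm with signal-to-noise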
[8] = small-molecule microarray binders of probe aNog, primary screen, biochemical, biotinylated probe, 635/667 nm fluorescence (AID 1115); settings: higher = more signal;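 note: probe is biotinylated aNog protein used at 0.15 µg/mL for 1 h at 4 C; z-score combines 667 nm fluorescence of each spot with its signal to noise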
[9] = target: Torsin-1A-interacting protein 1 (Homo sapiens) (UniProt Q5JTV8); test: LAP1 binders from COS7 cell lysate, primary screen, small-molecule microarray, 635/667 nm fluorescence (AID 1116); settings: COS7-hLAP1 lysate binding, 635 nm fluorescence, higher = more signal
[10] = target: Alpha-bungarotoxin (Bungarus multicinctus) (UniProt P60615); test: alpha-bungarotoxin binders on microarray, profiling panel, artefact control for SMM control protein annotation, biochemical, small-molecule microarray, Alexa647 label, 635/667 nm fluorescence (AID 1117); settings: alpha-BTX-A647 binding fluorescence, higher = more signal
Albumin (Bos taurus) = Albumin (Bos taurus) (UniProt P02769); test: bovine serum albumin binders on microarray, profiling panel, artefact control for SMM control protein annotation, biochemical, small-molecule microarray, Alexa647 label, 635/667 nm fluorescence (AID 1118); settings: BSA-A647 binding, fluorescence 635 nm, higher = more signal;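 note: score merges 667 nm emission intensity and signal-to-noise per printed compound spot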
[11] = small-molecule microarray binders of probe aXIP, primary screen, biochemical, NeuroSMM set, 635/667 nm fluorescence (AID 1119); settings: higher = more signal, called active from +8 up or from −8 down;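 note: probe is the protein aXip251-270 applied at 1 µg/mL to compound-printed slides; binding of probe to printed compounds measured as 667 nm fluorescence plus signal to noise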
[12] = small-molecule binders of probe aNOTCH3, primary screen, biochemical, small-molecule microarray, 635/667 nm fluorescence (AID 1120); settings: higher = more signal;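 note: probe is a biotin-tagged antibody raised against NOTCH3 rather than NOTCH3 protein; score merges spot fluorescence near 667 nm with spot signal to noise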
[13] = small-molecule binders of probe aNOTCH2, primary screen, biochemical, small-molecule microarray, 635/667 nm fluorescence (AID 1121); settings: higher = more signal;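 note: score merges feature fluorescence read at 667 nm with its signal to noise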
[14] = target: Carbonic anhydrase 2 (Homo sapiens) (UniProt P00918); test: CAII small-molecule binders, profiling panel, biochemical, small-molecule microarray, Alexa647-labelled CAII (AID 1122); settings: CAII-A647 binding fluorescence, higher = more signal
[15] = COS7 lysate on small-molecule microarray, probe aHis, 635 nm (AID 1123); settings: COS7 cell lysate, fluorescence, higher = more signal;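 note: z-score combines 667nm fluorescence intensity with signal-to-noise per printed compound spot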
[16] = compound binding in COS7 lysate, probe aLAP1, primary screen, cell lysate, small-molecule microarray (AID 1124); settings: probe aLAP1, fluorescence, higher = more signal;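 note: lysate comes from COS7 cells expressing LAP1 and is applied at 0.3 µg/mL; score merges spot fluorescence near 667 nm with signal-to-noise over triplicate slides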
Sam68 (KHDRBS1) = test: Sam68 small-molecule binders, primary screen, biochemical, small-molecule microarray, 635 nm fluorescence (AID 1125); settings: small-molecule microarray binding, higher = more signal;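 note: score merges 667 nm channel intensity with signal to noise over triplicate slides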
[17] = system: Chordin-like protein 2 (CHRDL2); test: CHRDL2 small-molecule binders, primary screen, biochemical, small-molecule microarray, 635 nm fluorescence (AID 1126); settings: small-molecule microarray binding, fluorescence 635 nm; higher = more signal;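 note: printed compound slides probed with Chrdl2 protein at 4 µg/mL for 1 h at 4 C; score merges 667 nm emission intensity with signal to noise over three replicate slides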
[18] = target: Concanavalin-A (Canavalia ensiformis) (UniProt P02866); test: ConA small-molecule binders, primary screen, artefact control for SMM control protein annotation, biochemical, small-molecule microarray, Alexa647 label, 635 nm (AID 1127); settings: ConA-A647 binding fluorescence, higher = more signal;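 note: z combines 667 nm emission intensity with signal-to-noise across three replicate slides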
Chain of Concanavalin-A (Canavalia ensiformis) (P02866 whole entry, looked up): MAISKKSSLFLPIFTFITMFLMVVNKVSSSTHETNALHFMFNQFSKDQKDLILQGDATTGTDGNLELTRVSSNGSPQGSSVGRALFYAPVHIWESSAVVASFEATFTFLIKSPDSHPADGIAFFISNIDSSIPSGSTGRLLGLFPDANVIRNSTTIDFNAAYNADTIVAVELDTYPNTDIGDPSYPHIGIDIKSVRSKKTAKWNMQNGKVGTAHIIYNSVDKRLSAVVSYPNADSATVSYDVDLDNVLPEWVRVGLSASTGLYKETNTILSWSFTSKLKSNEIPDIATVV

Chain of Alpha-bungarotoxin (Bungarus multicinctus) (P60615 whole entry, looked up): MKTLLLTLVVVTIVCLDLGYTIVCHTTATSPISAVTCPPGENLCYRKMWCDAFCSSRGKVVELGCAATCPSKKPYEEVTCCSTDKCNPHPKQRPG
Chain of Torsin-1A-interacting protein 1 (Homo sapiens) (Q5JTV8 whole entry, looked up): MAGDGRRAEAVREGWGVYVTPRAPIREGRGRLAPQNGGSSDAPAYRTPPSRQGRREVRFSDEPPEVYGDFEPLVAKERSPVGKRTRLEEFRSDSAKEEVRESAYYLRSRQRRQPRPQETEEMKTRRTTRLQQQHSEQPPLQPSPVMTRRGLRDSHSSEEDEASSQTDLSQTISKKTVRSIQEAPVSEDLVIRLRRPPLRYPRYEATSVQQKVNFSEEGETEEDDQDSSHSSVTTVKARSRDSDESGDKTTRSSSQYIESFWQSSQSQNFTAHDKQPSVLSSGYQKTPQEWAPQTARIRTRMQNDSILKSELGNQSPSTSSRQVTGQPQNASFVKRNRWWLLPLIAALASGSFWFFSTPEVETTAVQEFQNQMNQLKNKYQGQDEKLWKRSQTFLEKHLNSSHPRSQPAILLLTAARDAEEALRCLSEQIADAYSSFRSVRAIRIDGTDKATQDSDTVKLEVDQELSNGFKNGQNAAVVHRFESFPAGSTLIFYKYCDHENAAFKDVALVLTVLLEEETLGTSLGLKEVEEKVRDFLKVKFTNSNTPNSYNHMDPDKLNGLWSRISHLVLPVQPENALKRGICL
Chain of Left-right determination factor 2 (Homo sapiens) (O00292 whole entry, looked up): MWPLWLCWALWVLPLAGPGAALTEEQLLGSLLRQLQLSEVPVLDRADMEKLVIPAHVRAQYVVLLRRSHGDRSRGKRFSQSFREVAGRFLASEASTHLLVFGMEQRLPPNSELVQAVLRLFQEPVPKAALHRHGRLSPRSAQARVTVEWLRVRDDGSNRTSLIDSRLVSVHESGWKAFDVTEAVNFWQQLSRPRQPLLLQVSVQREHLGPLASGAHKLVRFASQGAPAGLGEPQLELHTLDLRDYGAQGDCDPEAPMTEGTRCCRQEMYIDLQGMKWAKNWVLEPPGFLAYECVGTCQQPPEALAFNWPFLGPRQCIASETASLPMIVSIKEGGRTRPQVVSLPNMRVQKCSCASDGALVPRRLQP
Chain of Albumin (Bos taurus) (P02769 whole entry, looked up): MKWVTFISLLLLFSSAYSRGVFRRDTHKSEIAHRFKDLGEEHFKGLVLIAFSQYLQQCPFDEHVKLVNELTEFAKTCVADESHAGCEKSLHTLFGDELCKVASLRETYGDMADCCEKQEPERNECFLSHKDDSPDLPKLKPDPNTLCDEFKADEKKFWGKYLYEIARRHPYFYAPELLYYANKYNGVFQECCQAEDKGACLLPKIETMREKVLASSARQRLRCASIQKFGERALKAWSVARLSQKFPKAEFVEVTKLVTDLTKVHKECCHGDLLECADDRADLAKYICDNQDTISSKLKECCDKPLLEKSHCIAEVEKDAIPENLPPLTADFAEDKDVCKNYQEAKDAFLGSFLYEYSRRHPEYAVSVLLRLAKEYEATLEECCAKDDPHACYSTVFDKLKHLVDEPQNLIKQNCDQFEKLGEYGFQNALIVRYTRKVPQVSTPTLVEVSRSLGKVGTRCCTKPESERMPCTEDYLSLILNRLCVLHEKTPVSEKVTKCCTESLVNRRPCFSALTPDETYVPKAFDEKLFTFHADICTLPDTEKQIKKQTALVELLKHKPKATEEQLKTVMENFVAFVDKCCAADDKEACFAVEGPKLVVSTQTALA

Structure (SMILES)	composite z-score [1]	z-score [2]	composite z-score [3]	composite z-score [4]	composite z-score [5]	composite z-score [6]	composite z-score [7]	composite z-score [8]	composite z-score [9]	composite z-score [10]	composite z-score (Albumin (Bos taurus))	composite Z-score [11]	composite z-score [12]	composite z-score [13]	composite z-score [14]	composite z-score [15]	composite z-score [16]	composite z-score (Sam68 (KHDRBS1))	composite z-score [17]	composite z-score [18]
COc1ccc(C(=O)Nc2cccc(CN3C(=O)[C@@]4(O[C@@H](CC(=O)N(CCO)Cc5ccccc5)[C@H]([Si](C)(C)c5ccc(OC)cc5)[C@H]4C)c4ccccc43)c2)cc1	1.18	-3.89	0.344	0.822	-0.0254	-0.187	-0.206	-0.38	1.12	0.681	0.441	0.799 (inactive)	-0.122	-0.0868	0.56	1.56	0.229	1.19	0.351	0.601
COCC1C2CC[C@H]3C(OCc4ccc(OC)cc4)OC[C@]4(C)[C@H]3C2=C(CN4C(=O)OC(C)(C)C)[C@H](C)C1COC (stereo not given in full)	1.4	-0.733	0.366	2.47	0.671	-0.0134	0.0898	-0.373	0.782	1.14	1	0.709 (inactive)	0.249	-0.182	0.796	2.82	0.534	1.3	-0.355	1.15
[N-]=[N+]=NCc1ccccc1[C@H]1OC(c2ccc(OCCCO)cc2)=N[C@@]1(CCS(=O)(=O)c1ccccc1)C(=O)NCc1ccccc1	1.4	-2.04	0.115	1.65	0.84	0.0253	0.14	0.543	0.804	2.15	0.852	0.421 (inactive)	0.281	0.0323	0.435	1.6	0.0714	1.24	0.187	1.13
C=CCNC(=O)[C@H]1[C@@H]2C(=O)O[C@@H](c3ccccc3)[C@@H](c3ccccc3)N2[C@@H](c2ccc(OCCO)cc2)[C@]12C(=O)Nc1ccc(C#CCNC(N)=O)cc12	0.0863	-0.587	0.192	1.41	1.15	-0.0009	0.163	0.85	0.311	2.07	0.601	-0.262 (inactive)	0.103	-0.0624	0.587	0.261	-0.113	1.18	-0.269	1.1
CN1C(=O)[C@@]2(Cc3ccccc3)N=C(c3ccc(OCCCO)cc3)O[C@H]2c2ccccc21	1.3	-2.57	0.879	0.329	0.458	-0.0495	0.0372	1.26	0.344	0.846	0.495	2.86 (inactive)	0.0894	-0.0226	0.603	2.68	-0.233	1.19	0.882	1.11
CN(C)CCCCNC(=O)[C@H]1C[C@H]2C(=O)N[C@@H](CCCC[N+](C)(C)C)C(=O)N2[C@H]1c1ccc(O)cc1	-1.55	-0.027	-0.0658	-0.0691	-0.441	-0.208	-0.2	-0.253	-0.511	0.15	-0.165	0.261 (inactive)	-0.208	0.2	0.716	-0.287	0.106	-0.863	-0.187	0.343
O=C1O[C@H](c2ccccc2)[C@H](c2ccccc2)N2[C@H]1[C@@H](C(=O)N1CCCCCCC1)[C@]1(C(=O)Nc3ccc(C#CC4(O)CCCCCC4)cc31)[C@H]2c1ccc(O)cc1	1.4	-1.36	1.33	2.42	1.19	1.2	2.97	3.1	4.57	2.28	-0.0339	5.24 (inactive)	1.77	0.956	0.705	3.64	1.42	1.29	1.39	1.07
[N-]=[N+]=NCc1ccccc1[C@@H]1OC(c2ccc(OCCCO)cc2)=N[C@]1(Cc1ccccc1N=[N+]=[N-])C(=O)N1CCCCC1	1.41	-2.12	0.0538	1.93	1.26	-0.248	-0.023	-0.538	0.482	0.671	0.354	0.038 (inactive)	-0.137	-0.116	0.56	2.57	0.0904	1.22	-0.39	1.14
CCOC(=O)C1=C[C@@H](C(C)(C)C)N(S(=O)(=O)c2ccc(C)cc2)[C@H]1c1ccc(C)cc1	0.974	-1.04	0.424	1.81	-0.0354	0.0479	-0.0709	1.27	0.229	1.11	0.804	0.403 (inactive)	0.305	0.0554	0.263	2.49	0.512	1.29	0.205	1.18
CCOC(=O)C1=CCN(S(=O)(=O)c2ccc(C)cc2)C1c1ccccc1 (stereo not given)	0.666	-3.27	0.564	-0.263	-0.197	-0.0346	0.0204	0.46	0.553	0.848	1.02	0.728 (inactive)	0.0836	-0.0607	0.685	1.69	0.709	1.08	0.132	1.14
COCCOC(=O)N1C(=O)[C@@]2(c3cc(C#CCC(C(=O)OC)C(=O)OC)ccc31)[C@H](c1ccc(O)cc1)N1[C@H](c3ccccc3)[C@H](c3ccccc3)OC(=O)[C@H]1[C@@H]2C(=O)NC[C@H](O)c1ccccc1	1.33	-0.496	0.485	1.91	0.67	-0.0172	-0.147	-0.346	1.06	0.353	0.781	0.7 (inactive)	-0.196	-0.14	0.63	2.2	0.588	0.296	-0.282	1.07
